These results are taken from PubChem BioAssay.

A number with no mark means an inactive call. Calls of active or inactive are those of the source. Rule as the data show it, unless noted: active = inhibition above about 25%; inactive = the rest.

Assay [1] concerns the target Nuclear receptor coactivator 3 (Homo sapiens) (UniProt Q9Y6Q9). Put plainly: NCOA3 GAL4-fusion reporter inhibition – cell-based, luminescence, quadruplicate, confirmation (AID 588792;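 active = mean inhibition over 43.08%, the solvent-only control mean plus 3 SD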;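 also: 0% = DMSO treated cells and 100% = gossypol at 36 µM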). The following applies: HEK293 GAL4-SRC3 luciferase reporter, at 3.6 µM, hits give high values. On the technique in general: Reporter assays use an easily measured gene product as a stand-in for the process of interest.

Assay [2] concerns transactivating tegument protein VP16 (Human herpesvirus 1), Gal4-VP16 luciferase reporter. Put plainly: repression of VP16-driven luciferase reporter – cell-based, luminescence, high throughput, counter-screen for SRC3 inhibitor project (AID 588794; in the data active = inhibition above about 30%). Conditions: mammalian cells, at 3.6 µM, hits give high values.
Assay [3] deals with Nuclear receptor coactivator 1 (Homo sapiens) (UniProt Q15788). Put plainly: NCOA1 GAL4-fusion reporter inhibition – cell-based, luminescence, quadruplicate, confirmation (AID 588820;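 active = mean inhibition above 46.68%, the untreated control wells mean plus 3 SD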;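 also: 0% = DMSO wells and 100% = gossypol 36 µM treated wells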). The following applies: HEK293 GAL4-SRC1 luciferase reporter, at 3.6 µM, hits give high values.
Sequence of Nuclear receptor coactivator 1 (Homo sapiens) (Q15788 whole entry, looked up, the tested form may be a part): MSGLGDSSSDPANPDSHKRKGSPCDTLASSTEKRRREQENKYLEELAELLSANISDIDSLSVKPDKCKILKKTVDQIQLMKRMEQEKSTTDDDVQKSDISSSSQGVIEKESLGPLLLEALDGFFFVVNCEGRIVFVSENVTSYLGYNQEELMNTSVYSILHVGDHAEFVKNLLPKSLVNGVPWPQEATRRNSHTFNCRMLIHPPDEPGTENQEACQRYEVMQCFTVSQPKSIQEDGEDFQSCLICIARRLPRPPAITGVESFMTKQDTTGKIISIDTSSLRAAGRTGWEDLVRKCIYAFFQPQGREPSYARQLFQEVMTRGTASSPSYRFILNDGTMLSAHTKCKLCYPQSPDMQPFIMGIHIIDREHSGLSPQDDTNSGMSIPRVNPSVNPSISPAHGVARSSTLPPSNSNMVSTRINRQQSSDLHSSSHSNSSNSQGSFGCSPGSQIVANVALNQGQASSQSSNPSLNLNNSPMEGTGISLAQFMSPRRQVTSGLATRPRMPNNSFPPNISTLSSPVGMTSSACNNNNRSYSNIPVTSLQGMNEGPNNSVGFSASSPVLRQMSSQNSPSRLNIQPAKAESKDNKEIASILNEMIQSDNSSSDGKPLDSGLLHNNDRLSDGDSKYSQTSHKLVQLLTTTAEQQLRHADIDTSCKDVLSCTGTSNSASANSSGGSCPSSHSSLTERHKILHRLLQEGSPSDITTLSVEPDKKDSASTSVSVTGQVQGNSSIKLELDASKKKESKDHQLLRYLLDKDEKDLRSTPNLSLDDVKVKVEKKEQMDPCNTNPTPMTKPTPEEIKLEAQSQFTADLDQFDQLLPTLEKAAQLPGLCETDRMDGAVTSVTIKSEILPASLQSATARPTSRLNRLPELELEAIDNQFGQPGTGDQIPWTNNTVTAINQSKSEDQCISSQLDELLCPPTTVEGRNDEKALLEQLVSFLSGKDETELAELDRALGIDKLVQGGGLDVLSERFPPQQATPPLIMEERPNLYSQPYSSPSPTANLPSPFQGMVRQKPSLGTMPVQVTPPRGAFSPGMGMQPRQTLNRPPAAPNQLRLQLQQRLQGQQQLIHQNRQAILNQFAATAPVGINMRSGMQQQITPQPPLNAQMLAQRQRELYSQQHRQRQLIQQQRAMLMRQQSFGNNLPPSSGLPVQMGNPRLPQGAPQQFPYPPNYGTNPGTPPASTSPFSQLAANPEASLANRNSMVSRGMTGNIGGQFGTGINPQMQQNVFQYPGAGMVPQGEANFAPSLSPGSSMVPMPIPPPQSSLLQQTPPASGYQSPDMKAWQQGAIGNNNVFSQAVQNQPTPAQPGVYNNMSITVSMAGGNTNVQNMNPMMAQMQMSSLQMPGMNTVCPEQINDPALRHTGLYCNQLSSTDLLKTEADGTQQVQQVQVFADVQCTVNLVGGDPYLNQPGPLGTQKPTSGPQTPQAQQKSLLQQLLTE
Assay [4] can be described thus: repression of VP16-driven luciferase reporter – cell-based, luminescence, high throughput, counter-screen for SRC1 inhibitor project (AID 588824). The following applies: cell-based VP16 transactivation luciferase luminescence; at 3.6 µM; hits give high values.

Sequence of Nuclear receptor coactivator 3 (Homo sapiens) (Q9Y6Q9 whole entry, looked up, the tested form may be a part): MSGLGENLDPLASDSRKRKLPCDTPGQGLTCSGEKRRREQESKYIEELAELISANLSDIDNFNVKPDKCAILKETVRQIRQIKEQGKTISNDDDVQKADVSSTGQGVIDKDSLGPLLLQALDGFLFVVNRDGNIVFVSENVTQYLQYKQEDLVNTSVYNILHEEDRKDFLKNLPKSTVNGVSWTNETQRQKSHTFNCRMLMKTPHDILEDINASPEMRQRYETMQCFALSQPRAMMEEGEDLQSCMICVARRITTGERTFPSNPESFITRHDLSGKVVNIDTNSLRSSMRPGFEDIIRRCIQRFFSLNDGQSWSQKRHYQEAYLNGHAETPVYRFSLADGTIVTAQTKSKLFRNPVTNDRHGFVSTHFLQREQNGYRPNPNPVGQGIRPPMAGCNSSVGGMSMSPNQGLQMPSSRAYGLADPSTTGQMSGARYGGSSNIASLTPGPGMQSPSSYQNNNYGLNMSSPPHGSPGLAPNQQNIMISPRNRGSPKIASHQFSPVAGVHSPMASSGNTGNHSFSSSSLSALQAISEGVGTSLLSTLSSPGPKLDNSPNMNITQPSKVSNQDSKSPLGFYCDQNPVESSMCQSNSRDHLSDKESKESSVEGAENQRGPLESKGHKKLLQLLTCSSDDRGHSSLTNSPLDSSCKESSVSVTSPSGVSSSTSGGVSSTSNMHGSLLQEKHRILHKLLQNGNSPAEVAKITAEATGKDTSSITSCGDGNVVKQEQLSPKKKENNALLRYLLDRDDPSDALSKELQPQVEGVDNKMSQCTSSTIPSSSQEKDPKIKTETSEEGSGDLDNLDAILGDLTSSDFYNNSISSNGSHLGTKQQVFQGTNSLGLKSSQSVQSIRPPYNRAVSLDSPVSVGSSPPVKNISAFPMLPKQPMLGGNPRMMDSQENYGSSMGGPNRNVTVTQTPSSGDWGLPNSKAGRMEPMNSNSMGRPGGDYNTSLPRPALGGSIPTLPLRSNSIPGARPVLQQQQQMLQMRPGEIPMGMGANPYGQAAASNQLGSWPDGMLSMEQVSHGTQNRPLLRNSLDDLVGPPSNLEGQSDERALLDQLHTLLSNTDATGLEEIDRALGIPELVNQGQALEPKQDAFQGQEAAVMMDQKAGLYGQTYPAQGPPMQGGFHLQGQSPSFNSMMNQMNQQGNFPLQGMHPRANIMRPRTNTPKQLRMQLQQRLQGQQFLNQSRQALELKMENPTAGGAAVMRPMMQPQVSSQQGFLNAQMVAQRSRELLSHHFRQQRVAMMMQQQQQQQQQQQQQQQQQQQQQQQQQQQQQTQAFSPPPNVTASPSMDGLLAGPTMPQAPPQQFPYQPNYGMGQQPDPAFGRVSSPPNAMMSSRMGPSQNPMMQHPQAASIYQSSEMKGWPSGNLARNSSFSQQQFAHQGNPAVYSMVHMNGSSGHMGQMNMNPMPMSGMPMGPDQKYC

`N=c1c2c(-c3ccccc3)c(-c3ccccc3)n(Cc3ccco3)c2ncn1CCCO`: the inhibition (as a rule, the drop in the measured response relative to a control, in per cent) is 26.8% in assay [1], 52.6% (active) in assay [2], 36.9% in assay [3] and 51.3% (active) in assay [4].
For `O=C(N/N=C/c1sc(N2CCOCC2)nc1-c1ccccc1)c1cccc(S(=O)(=O)N2CCCC2)c1`, the inhibition in assay [1] was 53.4% (active); in assay [2], 67% (active); in assay [3], 50.8% (active); in assay [4], 72% (active).
Take `Cc1nc(N)nc(N)c1-c1ccc(Cl)c(Cl)c1`: the inhibition is 58.5% (active) in assay [1], 24.5% in assay [2], 54.2% (active) in assay [3] and 33.6% (active) in assay [4].
As to `Cc1cc2[nH]c3ccccc3c2c(C)n1`, the inhibition is -0.94% in assay [1], 18.7% in assay [2], -3.38% in assay [3] and 9.89% in assay [4].
Turning to `CN(C(=O)COC(=O)/C=C/c1cccc([N+](=O)[O-])c1)C1CCS(=O)(=O)C1` (configuration not stated), the inhibition is 39.1% in assay [1], 32.4% (active) in assay [2], 41.6% in assay [3] and 29.5% (active) in assay [4].
On to `Cc1ccc(S(=O)(=O)N2CCN(S(C)(=O)=O)CC2)cc1`, for which the inhibition in assay [1] is 24.1%; in assay [2] it was 19.9%; in assay [3], -0.28%; in assay [4], 6.89%.
The corresponding values for `COc1ccc(-c2cn[nH]c2C)cc1OC` are 21.1%, 10.4%, 12.1% and 10.7%.
In the case of `CCCCN(CCCC)c1ncnc2nc[nH]c12`, the inhibition in assay [1] was 43.2% (active); in assay [2] it was 30.1% (active); in assay [3], 36.2%; in assay [4], 25.2%.
For the compound `CN(C)S(=O)(=O)c1ccc(-c2csc(N/N=C/c3ccco3)n2)cc1`, the inhibition was -2.21% in assay [1], 16.7% in assay [2], -22.3% in assay [3] and 20.1% in assay [4].
`COC(=O)c1ccc2nc(Nc3nc4ccc(F)cc4s3)sc2c1`: the inhibition is 21.2% in assay [1], 3.83% in assay [2], -36.1% in assay [3] and -19.9% in assay [4].
As to `O=c1[nH]c(=O)n(C2C[C@H](O)[C@@H](CO)O2)cc1C(F)(F)F` (some centres not stated), the inhibition in assay [1] was 45.7% (active); in assay [2], 40% (active); in assay [3], 54.4% (active); in assay [4], 44.3% (active).
As to `CN(C)c1ccc(Nc2ncnc3ccc(Br)cc23)cc1`, the inhibition in assay [1] is 47.3% (active); in assay [2], 30.8% (active); in assay [3] it was 40.8%; in assay [4] it was 20.2%.
Consider `CC(C)(C)c1nnc(N/N=C/c2cc(Br)ccc2O)n(N)c1=O`, for which the inhibition in assay [1] was 79% (active); in assay [2], 69.2% (active); in assay [3] it was 72% (active); in assay [4], 63% (active).
Turning to `CC(=O)N1c2ccc(S(=O)(=O)NCC3CCC(C(=O)Nc4cccc(C)n4)CC3)cc2CC1C` (configuration not stated), the inhibition in assay [1] is -3.79%; in assay [2], 27.4%; in assay [3], -11.2%; in assay [4], 21.6%.
On to `COc1cc2oc(=O)cc(-c3ccc(-c4ccc(CO)cc4)cc3)c2c(OC)c1OC`, for which the inhibition in assay [1] is 45.9% (active); in assay [2], 28.3%; in assay [3] it was 32.9%; in assay [4], 32.5% (active).
For the compound `N#Cc1c2ccc(O)cc2n2ccccc12`, the inhibition in assay [1] was 41.8%; in assay [2], 21.9%; in assay [3], 42.8%; in assay [4], 11.9%.
For `CCOC(=O)C(=Cc1ccccc1OC)C(=O)OCC`, the inhibition in assay [1] was 27.3%; in assay [2] it was 25.4%; in assay [3], 9.25%; in assay [4], 22.2%.
As for `O=c1[nH]c(=O)n(C2OC(CO)C(O)C2O)cc1F` (configuration not stated), the inhibition is 57.4% (active) in assay [1], 58.5% (active) in assay [2], 26.9% in assay [3] and 57.2% (active) in assay [4].
In the case of `O=C(NC1CCCN(Cc2ccccc2F)C1)c1cccc(N2CCCC2=O)c1` (configuration not stated), the inhibition was 3.31% in assay [1], -7.69% in assay [2], -4.75% in assay [3] and -1.08% in assay [4].
The corresponding values for `CN(C)C=Nc1c(C(=O)c2ccccc2)sc2nccc(N(C)C)c12` are 20.3%, 16.3%, 30.8% and 16.9%.
The corresponding values for `Cc1nc(N2CCC(C(N)=O)CC2)c2c(-c3cccs3)csc2n1` are 38%, 25.8%, 34.9% and 18.9%.
The corresponding values for `CN(C)CCCN1C(=O)c2cccc3c([N+](=O)[O-])ccc(c23)C1=O` are 17.8%, 5.35%, -9.62% and 0.85%.
`COc1cc(/C=N/NC(=Nc2ccc(C)cc2)c2nc3ccccc3s2)ccc1O`: the inhibition in assay [1] is 35.6%; in assay [2], 9.45%; in assay [3], 11.4%; in assay [4] it was -38%.
With `Fc1ccc(CSc2nnc(-c3ccncc3)o2)cc1`, the inhibition in assay [1] is 53.9% (active); in assay [2], 22.7%; in assay [3] it was 29.9%; in assay [4], 19.3%.
On to `COc1ccc(-c2nsc3c(N4CCCCC4)ncnc23)cc1`, for which the inhibition in assay [1] is 32.4%; in assay [2], 20.4%; in assay [3] it was 1.39%; in assay [4], -6.65%.
On to `CCCCC(=O)NC(c1ccc(C(C)C)cc1)c1ccc2cccnc2c1O` (configuration not stated), for which the inhibition in assay [1] was 62% (active); in assay [2], 61.1% (active); in assay [3] it was 58.2% (active); in assay [4] it was 66% (active).
Consider `O=C(N/N=C/c1cc(Cl)ccc1O)c1ccc(Br)cc1`, for which the inhibition is 55.7% (active) in assay [1], 40.1% (active) in assay [2], 23.3% in assay [3] and 38.4% (active) in assay [4].
Turning to `O=C(NCc1ccccc1)c1csc(-c2cccnc2)n1`, the inhibition was 54.8% (active) in assay [1], 30.8% (active) in assay [2], 42.7% in assay [3] and 37% (active) in assay [4].
The corresponding values for `CSc1ncnc2c1ncn2CC(=O)C1CCC2C3CCC4=CC(=O)CCC4(C)C3CCC12C` (configuration not stated) are 19.5%, 12.2%, -0.31% and 12.1%.
As to `CC(C)CCNC(=O)C(c1ccncc1)N(Cc1cccs1)C(=O)Cn1nnc(-c2ccc(F)cc2)n1` (configuration not stated), the inhibition is 66.2% (active) in assay [1], 54.1% (active) in assay [2], 46.3% in assay [3] and 52.2% (active) in assay [4].
Take `NC(=O)c1sc2nccc(Nc3ccccc3)c2c1N`: the inhibition in assay [1] was 70.9% (active); in assay [2] it was 47.7% (active); in assay [3] it was 53.8% (active); in assay [4], 39.8% (active).
The corresponding values for `COc1cccc(/C=N/NC(=O)c2cc(-c3cccn3C)n[nH]2)c1O` are 41.2%, 35.7% (active), 37.6% and 35.6% (active).
The corresponding values for `O=C(NCc1ccco1)c1ccc2c(c1)N(Cc1ccccc1)CCS2` are 4.13%, 6.64%, 3.44% and 1.86%.
Consider `C=CCOc1ccccc1CNc1ccc2c(c1)OCCO2`, for which the inhibition in assay [1] was 25.2%; in assay [2], 12.4%; in assay [3] it was -17.1%; in assay [4], -30.1%.
Turning to `Cc1ccc(CNc2ncnc3ccc(-c4ccoc4C)cc23)o1`, the inhibition in assay [1] is 58.8% (active); in assay [2], 52% (active); in assay [3], 62% (active); in assay [4] it was 50.9% (active).
Take `CC(C)(C)S(=O)N1Cc2cc(C(=O)NCC(F)(F)F)nc(-c3cccc(-c4cccc(F)c4)c3)c2[C@@H]1CCO` (some centres not stated): the inhibition in assay [1] was 10.3%; in assay [2], 2.05%; in assay [3], -14.2%; in assay [4], -2.6%.
Take `CCSCCc1nnc(NC(=O)Nc2cccc(C(F)(F)F)c2)s1`: the inhibition in assay [1] was 47.7% (active); in assay [2], 43.8% (active); in assay [3] it was 45.9%; in assay [4], 28.4% (active).
As for `Cc1ccc(-c2nnn(CC(=O)N(Cc3cccs3)C(C(=O)NC3CCCC3)c3ccncc3)n2)cc1` (configuration not stated), the inhibition was 58.2% (active) in assay [1], 35.2% (active) in assay [2], 48.4% (active) in assay [3] and 34.1% (active) in assay [4].
In the case of `Cc1ccc(C(=O)CSc2cnc3ccccc3n2)cc1C`, the inhibition in assay [1] was -16.1%; in assay [2], -33%; in assay [3], -96.7%; in assay [4], -68.1%.
In the case of `CC(=O)NC(c1ccc(C)cc1)c1cc(Cl)c2cccnc2c1O` (configuration not stated), the inhibition in assay [1] was 26.4%; in assay [2] it was 22.3%; in assay [3], 36.4%; in assay [4], 29.6% (active).
For the compound `O=C(Nc1nc(-c2ccccc2)cs1)C1CCCN(S(=O)(=O)c2ccccc2)C1` (configuration not stated), the inhibition in assay [1] was -1.67%; in assay [2], 16.4%; in assay [3] it was -23.1%; in assay [4] it was 22.9%.
The corresponding values for `O=C(N/N=C/c1cc(Br)ccc1O)c1ccncc1` are 23.8%, 34.2% (active), 26.4% and 39.9% (active).
The corresponding values for `Cc1ccc(S(=O)(=O)N2[C@@H](c3ccc(C(C)(C)C)cc3)C(C(=O)O)=CC[C@H]2c2ccc(Cl)cc2)cc1` are 16.6%, 23.9%, 28.7% and 19.6%.
As to `COc1cc(/C=C2\CC(C(C)(C)C)C/C(=C\c3cc(OC)c(OC)c(OC)c3)C2=O)cc(OC)c1OC` (configuration not stated), the inhibition in assay [1] was 58.4% (active); in assay [2], 19.3%; in assay [3], 19.8%; in assay [4] it was 18.4%.
In the case of `COc1ccc(N/N=C(\C#N)C(=N)SCc2ccccc2)cc1`, the inhibition was 25.9% in assay [1], 34.2% (active) in assay [2], 35.7% in assay [3] and 29.5% (active) in assay [4].
On to `Cn1c(/C(C#N)=C/c2ccc(-c3ccc(S(N)(=O)=O)cc3)o2)nc2ccccc21`, for which the inhibition in assay [1] is 27.9%; in assay [2], 27.3%; in assay [3], -4.53%; in assay [4], 28.9% (active).
On to `COc1cc2cncc(Cc3ccc(Cl)cc3)c2cc1OC`, for which the inhibition in assay [1] is 42.2%; in assay [2], 40.7% (active); in assay [3], 56.2% (active); in assay [4], 39.4% (active).
The corresponding values for `OCCN1CCN(C(=S)c2ccc(-c3ccccc3)cc2)CC1` are 35.6%, 4.96%, 36.8% and 6.4%.
For `Cc1ccc2c(C)nc(Nc3nc(CSc4nc5ccccc5[nH]4)cc(=O)[nH]3)nc2c1`, the inhibition in assay [1] was 12.4%; in assay [2], 16.1%; in assay [3], -14.6%; in assay [4], 17.5%.
Turning to `C[n+]1c2n(c3ccccc31)N=C(c1ccccc1)CS2`, the inhibition was 4.94% in assay [1], 37.2% (active) in assay [2], -2.14% in assay [3] and 35.1% (active) in assay [4].
For `O=[N+]([O-])c1ccc(O)c(/C=N/Nc2ccc(Cl)nn2)c1`, the inhibition in assay [1] is 87.2% (active); in assay [2], 83.6% (active); in assay [3], 73.1% (active); in assay [4], 82.2% (active).
On to `CN(Cc1c(C(=O)N/N=C/c2ccccc2O)nnn1-c1nonc1N)C1CCCCC1`, for which the inhibition was 66.8% (active) in assay [1], 46.5% (active) in assay [2], 59.7% (active) in assay [3] and 59.8% (active) in assay [4].
As for `CC(C)(C)C(=O)NC(=S)NNC(=O)c1sc2ccccc2c1Cl`, the inhibition in assay [1] was 10.1%; in assay [2] it was 3.67%; in assay [3] it was -1.3%; in assay [4], -6.4%.
